Measurements as given in PubChem BioAssay (NCATS).
Results filed as inconclusive are left out. Entries that show only a call come without a potency. Active and inactive are the calls of the source. Unless noted, calls follow the shape of the full dose curve.

Legend:
[1] = qHTS assay for small molecule agonists of retinoid X receptor alpha signaling (AID 588544); details: HEK293T RXRa-UAS-bla, beta-lactamase reporter, 18 h; 530 nm emission
[2] = target: Retinoic acid receptor RXR-alpha (Homo sapiens) (UniProt P19793); assay: as above; details: HEK293T RXRa-UAS-bla, beta-lactamase reporter, 18 h; series mostly up to 76.7 µM
Retinoic acid receptor RXR-alpha (Homo sapiens), sequence (P19793 whole entry, looked up): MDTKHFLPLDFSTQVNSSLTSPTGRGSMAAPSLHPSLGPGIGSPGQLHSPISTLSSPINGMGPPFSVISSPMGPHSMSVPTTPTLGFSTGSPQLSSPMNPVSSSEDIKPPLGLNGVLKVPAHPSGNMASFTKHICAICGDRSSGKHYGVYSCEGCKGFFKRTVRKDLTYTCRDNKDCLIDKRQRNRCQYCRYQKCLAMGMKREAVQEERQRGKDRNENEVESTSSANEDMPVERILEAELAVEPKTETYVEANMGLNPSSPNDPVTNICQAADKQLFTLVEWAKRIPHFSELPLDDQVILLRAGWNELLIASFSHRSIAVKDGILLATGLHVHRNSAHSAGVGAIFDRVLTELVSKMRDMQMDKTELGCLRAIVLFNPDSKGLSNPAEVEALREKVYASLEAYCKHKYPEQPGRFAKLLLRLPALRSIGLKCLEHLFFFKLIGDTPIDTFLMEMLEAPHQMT

[3] = target: Thyroid hormone receptor beta (Homo sapiens) (UniProt P10828); assay: qHTS assay for small molecule agonists of thyroid hormone receptor beta signaling (AID 588545); details: TR-UAS-bla GripTite HEK 293, beta-lactamase ratio, agonist mode, 18 h, percent of T3 response, DMSO as zero; series mostly up to 76.7 µM
Thyroid hormone receptor beta (Homo sapiens), sequence (P10828 whole entry, looked up): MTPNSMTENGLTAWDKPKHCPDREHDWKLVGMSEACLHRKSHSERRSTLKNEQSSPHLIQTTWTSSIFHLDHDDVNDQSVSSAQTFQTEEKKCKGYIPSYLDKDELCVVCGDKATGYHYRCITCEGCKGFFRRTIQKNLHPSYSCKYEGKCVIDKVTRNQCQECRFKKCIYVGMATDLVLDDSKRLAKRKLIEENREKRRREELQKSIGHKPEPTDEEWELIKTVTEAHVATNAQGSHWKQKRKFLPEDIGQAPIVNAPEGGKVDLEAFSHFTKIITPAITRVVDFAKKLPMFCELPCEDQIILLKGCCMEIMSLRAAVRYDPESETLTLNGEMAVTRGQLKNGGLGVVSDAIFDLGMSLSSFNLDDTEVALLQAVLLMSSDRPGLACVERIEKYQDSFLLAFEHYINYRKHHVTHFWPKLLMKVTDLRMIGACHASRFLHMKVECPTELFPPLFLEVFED
Method in brief: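 Cells (2500/well) were seeded, incubated 4 hrs at 37 C, dosed with a compound series, incubated 18 hrs, loaded with CCF4 dye for 2 hrs at RT, then read for fluorescence. Data were scaled between DMSO (0%) and 10 nM T3 (100%).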

[4] = qHTS assay for small molecule antagonists of retinoid X receptor alpha signaling (AID 588546; active = well fitted inhibition curve with a large enough effect in the signal ratio, with a control signal flat, not every such curve was filed as active; the % refers to the signal ratio;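 also: cells stimulated with 9-cis-retinoic acid as agonist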); details: HEK293T RXRa-UAS-bla, beta-lactamase ratio, antagonist mode; measured here: W530 green channel, cytotoxicity proxy
Method in brief: (§1)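 Beta-lactamase reporter inhibition, read as CCF4 fluorescence ratio (ex 405, em 460/530 nm) after 2 h at RT. HEK293T UAS-bla cells, 2500/well, were stimulated with 9-cis-RA at 500 or 100 nM final alongside test compound for 18 h at 37 C.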

[5] = target: Retinoic acid receptor RXR-alpha (Homo sapiens) (UniProt P19793); assay: as above; details: HEK293T RXRa-UAS-bla, beta-lactamase ratio, antagonist mode
Method in brief: as §1

[6] = target: Thyroid hormone receptor beta (Homo sapiens) (UniProt P10828); assay: qHTS assay for small molecule antagonists of thyroid hormone receptor beta signaling (AID 588547; active = well fitted inhibition curve with a large enough effect in the signal ratio, with a control signal flat, not every such curve was filed as active; the % refers to the signal ratio;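 also: cells stimulated with 0.4 nM T3 agonist during compound exposure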); details: TR-UAS-bla HEK293, beta-lactamase ratio, antagonist mode, 18 h
Method in brief: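 Inhibition of T3-driven (0.4nM final) beta-lactamase reporter activity was measured over 0.59 nM to 92 uM compound after 18 h at 37 C. The cells were GripTite HEK293 TR-UAS-bla in charcoal/dextran-stripped serum, with CCF4 ratio read-out and IC50 from Hill fits.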

[7] = target: Voltage-gated inwardly rectifying potassium channel KCNH2 (Homo sapiens) (UniProt Q12809); assay: qHTS Assay for Small Molecule Inhibitors of the Human hERG Channel Activity (AID 588834; active = well fitted curve in the direction sought with a large enough effect; an effect the other way counts as inactive or inconclusive;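 also: top concentration of the series differs between compounds; lower thallium flux fluorescence means stronger hERG block; nearly all actives have a fitted effect of over 50% in size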); details: U2OS BacMam hERG, FluxOR thallium flux fluorescence; series mostly up to 92.2 µM
Voltage-gated inwardly rectifying potassium channel KCNH2 (Homo sapiens), sequence (Q12809 whole entry, looked up): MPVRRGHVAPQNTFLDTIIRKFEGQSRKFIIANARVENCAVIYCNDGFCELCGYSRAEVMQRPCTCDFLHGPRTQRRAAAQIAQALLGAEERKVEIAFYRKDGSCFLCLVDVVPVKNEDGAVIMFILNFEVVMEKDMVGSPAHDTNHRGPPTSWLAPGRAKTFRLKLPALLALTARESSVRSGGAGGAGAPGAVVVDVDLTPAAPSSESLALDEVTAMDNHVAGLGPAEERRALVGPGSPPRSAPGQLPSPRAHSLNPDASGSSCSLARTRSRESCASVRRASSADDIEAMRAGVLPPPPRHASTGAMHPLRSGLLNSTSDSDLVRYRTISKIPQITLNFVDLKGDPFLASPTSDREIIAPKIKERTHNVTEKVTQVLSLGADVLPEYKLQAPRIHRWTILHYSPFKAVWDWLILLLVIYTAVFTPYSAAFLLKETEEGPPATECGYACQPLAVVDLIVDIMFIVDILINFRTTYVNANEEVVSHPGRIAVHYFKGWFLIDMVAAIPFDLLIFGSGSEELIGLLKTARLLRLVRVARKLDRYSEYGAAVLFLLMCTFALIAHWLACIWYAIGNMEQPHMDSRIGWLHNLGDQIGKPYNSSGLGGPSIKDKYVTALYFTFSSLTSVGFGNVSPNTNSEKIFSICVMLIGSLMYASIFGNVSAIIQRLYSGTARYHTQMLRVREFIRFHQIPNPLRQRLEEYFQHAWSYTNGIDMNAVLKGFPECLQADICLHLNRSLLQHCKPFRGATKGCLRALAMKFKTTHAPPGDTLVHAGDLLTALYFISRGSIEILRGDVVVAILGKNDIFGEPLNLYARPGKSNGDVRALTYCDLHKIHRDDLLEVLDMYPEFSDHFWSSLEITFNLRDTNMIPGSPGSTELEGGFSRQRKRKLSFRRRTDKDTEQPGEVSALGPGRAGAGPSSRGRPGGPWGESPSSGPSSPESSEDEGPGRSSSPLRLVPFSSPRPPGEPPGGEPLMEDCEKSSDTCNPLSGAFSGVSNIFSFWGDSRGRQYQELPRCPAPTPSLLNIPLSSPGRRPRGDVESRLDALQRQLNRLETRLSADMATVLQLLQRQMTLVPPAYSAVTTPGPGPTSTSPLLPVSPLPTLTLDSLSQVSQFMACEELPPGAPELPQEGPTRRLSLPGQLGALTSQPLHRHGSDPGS
Method in brief: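 Homogeneous FluxOR thallium flux assay using hERG-expressing U2OS cells (BacMam). Compound treatment about 10 minutes preceded stimulation; reduced fluorescence taken as channel block.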

[8] = qHTS assay for small molecule agonists of the antioxidant response element (ARE) signaling pathway (AID 651741; active = well fitted activation curve with a large enough effect in the signal ratio; the % refers to the signal ratio); details: HepG2 ARE-bla reporter, beta-lactamase FRET ratio, 16 h; series mostly up to 96 µM
Method in brief: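 Beta-lactamase reporter under ARE control in HepG2 cells, 2,000 per well, was induced by 16 h compound treatment at 37 C. Read-out was fluorescence from LiveBLAzer B/G FRET substrate after 2 h at room temperature.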

[9] = qHTS assay for small molecule activators of the p53 signaling pathway (AID 651743; active = well fitted activation curve with a large enough effect in the signal ratio, not every such curve was filed as active; the % refers to the signal ratio); details: HCT-116 p53RE-bla, beta-lactamase FRET ratio, 16 h; stronger effect = higher value
Method in brief: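 After 16 hours compound treatment at 37 C, HCT-116 cells stably expressing p53RE-driven beta-lactamase were loaded with LiveBLAzer B/G FRET substrate for 2 hours at room temperature. Fluorescence intensity served as the p53 activation read-out.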

[10] = qHTS assay for small molecule activators of the nuclear factor-kappa B (NF-kB) signaling pathway (AID 651749; active = well fitted activation curve with a large enough effect in the signal ratio; the % refers to the signal ratio); details: NF-kB-bla ME-180 cells, beta-lactamase FRET ratio, 16 h; stronger effect = higher value
Method in brief: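 Activation measured after 16 hr compound treatment at 37C, 5% CO2, of 2,000 ME-180 cells/well stably expressing an NF-kB response element–driven beta-lactamase reporter, via FRET-disruption fluorescence.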

[11] = qHTS assay for small molecule disruptors of the mitochondrial membrane potential - 1 hr assay (AID 651754); details: series mostly up to 92.2 µM; also: nearly all actives have a fitted effect of over 35% in size
Method in brief: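 Loss of mitochondrial potential shifts the cationic dye from red mitochondrial aggregates to green cytoplasmic monomers. Cells (HepG2) are treated with compound for 1 hr before a 30 min dye incubation at 37C.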

[12] = qHTS assay for small molecule disruptors of the mitochondrial membrane potential - 5 hr assay (AID 651755); details: JC-1-type ratio dye; series mostly up to 92.2 µM; also: nearly all actives have a fitted effect of over 40% in size
Method in brief: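 Membrane-potential dye readout: red aggregate (540 ex/590 em) versus green monomer (490 ex/535 em) fluorescence after 30 min dye loading, following 5 hr compound exposure at 37C of overnight-plated HepG2 cells.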

[13] = target: Tumor necrosis factor (Homo sapiens) (UniProt P01375); assay: qHTS assay to identify small molecules that stimulate Tumor Necrosis Factor-alpha (TNF-alpha) secretion (AID 651757; active = well fitted curve in the direction sought with a large enough effect in the signal ratio; the % refers to the signal ratio); details: Human cells, HTRF 665/615 ratio; series mostly up to 92.2 µM
Tumor necrosis factor (Homo sapiens), sequence (P01375 whole entry, looked up): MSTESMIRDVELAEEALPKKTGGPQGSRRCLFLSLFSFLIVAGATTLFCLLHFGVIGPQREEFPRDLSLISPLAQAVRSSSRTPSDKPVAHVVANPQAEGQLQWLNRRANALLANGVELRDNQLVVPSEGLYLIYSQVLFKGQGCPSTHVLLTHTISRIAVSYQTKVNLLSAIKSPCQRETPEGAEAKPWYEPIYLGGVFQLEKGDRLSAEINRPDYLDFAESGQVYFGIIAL
Method in brief: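 Human monocytic THP-1 cells are plated, treated with compound and held at 37 C for 17 hrs. Labeled anti-TNF-alpha antibody mixture is then added; after 3 hr at room temperature, TR-FRET signal reports secreted TNF-alpha.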

[14] = qHTS assay to identify small molecules that stimulate interleukin-8 (IL-8) secretion (AID 651758; active = well fitted activation curve with a large enough effect in the signal ratio; the % refers to the signal ratio); details: HTRF ratio (665/615); series mostly up to 92.2 µM
Method in brief: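 Secreted IL-8 measured homogeneously by TR-FRET (two labelled anti-IL-8 antibodies, 1-3 h at room temperature) after a 16 h, 37 C compound treatment of THP-1 cells at 2000 cells/well.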

[15] = target: Peroxisome proliferator-activated receptor alpha (Homo sapiens) (UniProt Q07869); assay: qHTS assay for small molecule agonists of the peroxisome proliferator-activated receptor alpha (PPARalpha) signaling pathway (AID 651778; active = well fitted curve in the direction sought with a large enough effect; an effect the other way counts as inactive or inconclusive); details: PathHunter PPARalpha complementation, chemiluminescence, 6 h; stronger effect = higher value
Peroxisome proliferator-activated receptor alpha (Homo sapiens), sequence (Q07869 whole entry, looked up): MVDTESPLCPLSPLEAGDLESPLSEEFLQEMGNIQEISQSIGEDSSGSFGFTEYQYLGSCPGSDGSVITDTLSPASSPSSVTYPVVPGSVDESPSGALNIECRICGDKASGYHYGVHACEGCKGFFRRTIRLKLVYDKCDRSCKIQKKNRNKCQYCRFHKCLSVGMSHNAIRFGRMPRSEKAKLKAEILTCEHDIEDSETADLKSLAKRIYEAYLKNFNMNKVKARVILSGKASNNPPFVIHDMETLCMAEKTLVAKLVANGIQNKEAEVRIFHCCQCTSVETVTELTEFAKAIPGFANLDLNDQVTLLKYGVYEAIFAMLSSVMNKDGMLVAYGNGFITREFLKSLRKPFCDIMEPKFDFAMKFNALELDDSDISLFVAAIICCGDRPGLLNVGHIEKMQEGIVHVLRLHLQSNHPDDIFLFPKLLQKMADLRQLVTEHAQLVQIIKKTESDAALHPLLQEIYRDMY
Method in brief: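 Chemiluminescence from complemented enzyme reported PPARalpha activation in cells after 6 hr of compound treatment at 37 C. The detection reagent was incubated for 60 min at room temperature, and compounds were scored as agonists.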

[16] = qHTS assay for small molecule agonists of the antioxidant response element (ARE) signaling pathway measured by Nrf2-dependant transcriptional activity (AID 720636; active = well fitted curve in the direction sought with a large enough effect in the repeat runs; an effect the other way counts as inactive or inconclusive); details: ARE-luc HepG2, Nrf2 luciferase reporter, 16 h; series mostly up to 92.4 µM
Method in brief: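 Quantitative HTS format in HepG2 cells stably expressing an ARE-luciferase reporter; 16 hr compound treatment at 37 C, luciferase signal detected with ONE-Glo.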

[17] = qHTS assay for small molecule antagonists of the retinoid-related orphan receptor gamma (ROR-gamma) signaling pathway - cell viability counter screen (AID 720652; active = well fitted curve in the direction sought with a large enough effect in the repeat runs; an effect the other way counts as inactive or inconclusive;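 also: CHO reporter cells with doxycycline-induced ROR-gamma expression; compound exposure lasted 16 hr before ATP read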); details: RORgamma reporter cell line viability counter screen; series mostly up to 92.2 µM
Method in brief: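 Steps: seed CHO cells bearing TET-inducible ROR and ROR response element-luciferase; rest 5 hr at 37 C; add compound, then doxycycline; incubate 16 hr; add CellTiter-Glo and read luminescence as ATP-based viability.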

[18] = qHTS assay for small molecule agonists of the antioxidant response element (ARE) signaling pathway measured by Nrf2-dependant transcriptional activity - cell viability counter screen (AID 720653; active = well fitted curve in the direction sought with a large enough effect in the repeat runs; an effect the other way counts as inactive or inconclusive); details: ARE-bla HepG2 viability, CellTiter-Glo ATP luminescence, 16 h; stronger effect = lower value
Method in brief: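 Cytotoxicity counter screen: intracellular ATP quantified by CellTiter-Glo luminescence in the same ARE-bla HepG2 plates, after 16 h compound exposure and a 2 h beta-lactamase substrate step.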

[19] = qHTS assay for environmental chemicals that activate the Aryl hydrocarbon Receptor (AhR) signaling pathway (AID 651777; active = well fitted curve in the direction sought with a large enough effect; an effect the other way counts as inactive or inconclusive; also: nearly all actives have a fitted effect of over 15% in size); details: 1A2-DRE human hepatoma cells, luciferase, 24 h; activation: stronger effect = higher value
Method in brief: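 Quantitative HTS in stably transfected human liver-derived cells whose luciferase gene sits downstream of the CYP1A2 promoter and dioxin response element. After 24 hr exposure at 37 C, One-Glo luminescence was measured.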

[20] = target: Nuclear receptor ROR-gamma (Homo sapiens) (UniProt P51449); assay: qHTS assay for small molecule antagonists of the retinoid-related orphan receptor gamma (ROR-gamma) signaling pathway (AID 651802; active = well fitted curve in the direction sought with a large enough effect; an effect the other way counts as inactive or inconclusive;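 also: CHO cells with doxycycline-induced ROR-gamma expression; nearly all actives have a fitted effect of over 60% in size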); details: ROR-gamma antagonist cell reporter assay; series mostly up to 92.2 µM
Nuclear receptor ROR-gamma (Homo sapiens), sequence (P51449 whole entry, looked up): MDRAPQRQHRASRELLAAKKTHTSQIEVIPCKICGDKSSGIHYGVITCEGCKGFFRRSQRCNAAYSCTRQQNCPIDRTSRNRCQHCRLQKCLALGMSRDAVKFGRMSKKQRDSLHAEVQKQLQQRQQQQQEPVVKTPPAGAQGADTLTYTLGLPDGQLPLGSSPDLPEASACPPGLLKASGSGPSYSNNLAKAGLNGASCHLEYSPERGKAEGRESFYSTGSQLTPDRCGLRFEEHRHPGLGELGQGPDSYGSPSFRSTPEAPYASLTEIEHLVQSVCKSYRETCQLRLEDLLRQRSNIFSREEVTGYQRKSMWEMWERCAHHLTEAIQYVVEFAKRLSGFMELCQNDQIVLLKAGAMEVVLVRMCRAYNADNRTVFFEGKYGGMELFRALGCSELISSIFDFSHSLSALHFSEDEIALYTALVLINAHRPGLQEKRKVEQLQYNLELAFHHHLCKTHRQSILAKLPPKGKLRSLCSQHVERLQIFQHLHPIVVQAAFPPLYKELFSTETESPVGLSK
Method in brief: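 Steps: cells dispensed; compound or DMSO transferred by pin tool; doxycycline added to induce the ROR response element-driven luciferase; plates held 16hr at 37C; ONE-Glo added and luminescence measured.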

Compound	max response [1]	outcome [2]	outcome [3]	max response [4]	max response [5]	activity change % (negative = inhibition) [6]	Potency [7]	Potency [8]	activation [9]	activation [10]	Potency [11]	Potency [12]	Potency [13]	Potency [14]	max response [15]	outcome [16]	Potency [17]	max response [18]	activation [19]	Potency [20]
CC(C)N(C)C	-10.9%	inactive	inactive	-0.298%	11.2% (inactive)	-6.45% (inactive)	inactive	inactive	-1.2% (inactive)	-1.35% (inactive)	inactive	inactive	inactive	inactive	-5.48% (inactive)	inactive	inactive	2.26% (inactive)	–	–
CO[Si](CCCNCCC[Si](OC)(OC)OC)(OC)OC	9.17%	inactive	inactive	7.72%	10.8% (inactive)	-0.795% (inactive)	inactive	inactive	0.23% (inactive)	0.71% (inactive)	inactive	inactive	inactive	inactive	-5.87% (inactive)	inactive	inactive	-1.66% (inactive)	-0.757% (inactive)	inactive
O=[N+]([O-])c1ccc(CCO)cc1	-1.7%	inactive	inactive	-0.777%	2.63% (inactive)	3.64% (inactive)	inactive	inactive	-2.15% (inactive)	-0.318% (inactive)	inactive	inactive	inactive	–	-1.57% (inactive)	inactive	inactive	-24.2% (inactive)	0.416% (inactive)	inactive
C=C(C)C(N)=O	-0.693%	inactive	inactive	-10.5%	23.8% (inactive)	-24.4% (inactive)	inactive	inactive	-2.66% (inactive)	-0.276% (inactive)	inactive	inactive	inactive	–	–	inactive	inactive	-10.7% (inactive)	-1.72% (inactive)	inactive
O=C(O)c1ccc(Cl)c(Cl)c1	12.9%	inactive	inactive	11.8%	14.6% (inactive)	2.03% (inactive)	inactive	inactive	3.05% (inactive)	0.147% (inactive)	inactive	inactive	inactive	inactive	-5.43% (inactive)	inactive	inactive	-1.66% (inactive)	1.84% (inactive)	inactive
ICCc1ccccc1	3.08%	inactive	inactive	-3.71%	22.3% (inactive)	3.09% (inactive)	inactive	inactive	-3.45% (inactive)	-1.75% (inactive)	inactive	inactive	inactive	inactive	-1.29% (inactive)	inactive	inactive	3.37% (inactive)	3.65% (inactive)	inactive
